Results: PMC5540273 (PLoS ONE, 2017)

How the values were obtained:
Conditions in all cases: concentration: 1 μM, replicates: in singlicate; n = 1
[1] = tested on: PRKCQ
[2] = tested on: PRKD1
[3] = tested on: PRKD2
[4] = tested on: PRKD3
[5] = tested on: PRKG1
[6] = tested on: PRKG2
[7] = tested on: T1, PRKR
T1 construct: gene EIF2AK2

[8] = tested on: PRKX
[9] = tested on: PRP4
[10] = tested on: T2, PYK2
T2 construct: gene PTK2B

[11] = tested on: QSK
[12] = tested on: RAF1
[13] = tested on: RET
[14] = tested on: RIOK1
[15] = tested on: RIOK2
[16] = tested on: RIOK3
[17] = tested on: RIPK1
[18] = tested on: RIPK2
[19] = tested on: RIPK4
[20] = tested on: RIPK5
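Note: KINOMEscan kinase panel screen.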

Row | SMILES | %Inh [1] [%] | %Inh [2] [%] | %Inh [3] [%] | %Inh [4] [%] | %Inh [5] [%] | %Inh [6] [%] | %Inh [7] [%] | %Inh [8] [%] | %Inh [9] [%] | %Inh [10] [%] | %Inh [11] [%] | %Inh [12] [%] | %Inh [13] [%] | %Inh [14] [%] | %Inh [15] [%] | %Inh [16] [%] | %Inh [17] [%] | %Inh [18] [%] | %Inh [19] [%] | %Inh [20] [%]
1 | O=C1NC(=O)C(N2CCc3ccccc32)=C1c1ccccc1Cl [SB-373598] | 7 | 12 | 3 | 0 | 36 | 12 | 5 | 12 | 0 | 0 | 4 | 25 | 3 | 19 | 4 | 1 | 0 | 10 | 12 | 0
2 | CCn1c(-c2cccnc2O)nc2cnccc21 [SB-736715] | 0 | 0 | 0 | 0 | 0 | 0 | 0 | 0 | 0 | 0 | 0 | 0 | 5 | 6 | 0 | 0 | 0 | 0 | 21 | 0
3 | Cc1ccc(NC(=O)Nc2cc(C(C)(C)C)nn2-c2ccccc2)cc1 [GSK1014915] | 0 | 7 | 0 | 18 | 11 | 0 | 0 | 57 | 1 | 4 | 13 | 89 | 46 | 18 | 0 | 0 | 9 | 6 | 12 | 0
4 | O=C(Nc1ccccc1)Nc1cccc(Oc2ccc3nccn3n2)c1 | 10 | 0 | 7 | 0 | 4 | 0 | 0 | 0 | 26 | 60 | 0 | 21 | 8 | 48 | 0 | 15 | 2 | 0 | 0 | 0
5 | COc1cc2ncnc(Nc3ccc4nc(-c5ccccc5)[nH]c4c3)c2cc1OC.Cl [GW282450] | 11 | 0 | 5 | 7 | 0 | 13 | 13 | 5 | 10 | 7 | 0 | 10 | 33 | 51 | 11 | 25 | 18 | 27 | 1 | 0
6 | CC1=C(C(=O)Nc2cc3cn[nH]c3cc2F)C(c2ccc(C(F)(F)F)cc2)CC(=O)N1 (stereo not shown) [GSK429286] | 28 | 22 | 4 | 0 | 30 | 0 | 0 | 87 | 7 | 10 | 14 | 5 | 44 | 34 | 23 | 0 | 0 | 12 | 13 | 1
7 | Cc1cccc(-c2nc(-c3ccc(S(C)(=O)=O)cc3)sc2-c2ccnc(NCCc3ccccc3)c2)c1 | 26 | 1 | 0 | 0 | 20 | 20 | 0 | 0 | 9 | 4 | 0 | 93.4 | 30 | 17 | 15 | 18 | 3 | 6 | 0 | 0
8 | O=C(Nc1n[nH]c2nc(-c3nccs3)c(Br)cc12)C1CC1 [SB-742251] | 32 | 0 | 0 | 0 | 0 | 0 | 0 | 0 | 51 | 0 | 19 | 8 | 12 | 30 | 0 | 29 | 15 | 10 | 17 | 0
9 | Fc1cc(Cl)ccc1Nc1ccnc2cc(-c3ccc(CN4CCCCC4)o3)ccc12 [GW560116] | 0 | 0 | 0 | 0 | 0 | 0 | 0 | 0 | 21 | 0 | 29 | 8 | 22 | 12 | 0 | 0 | 8 | 61 | 0 | 0
10 | O=c1cc(N2CCOCC2)nc2n(Cc3cccc(Cl)c3Cl)ccn12 [GSK2286295] | 14 | 0 | 20 | 0 | 0 | 0 | 0 | 0 | 0 | 0 | 1 | 7 | 1 | 42 | 56 | 19 | 0 | 6 | 6 | 0
11 | COc1cc2nccc(Nc3ccc(NC(=O)c4ccc(C)cc4)c(O)c3)c2cc1OC.Cl [GW440132] | 16 | 0 | 0 | 0 | 0 | 0 | 0 | 18 | 2 | 12 | 2 | 5 | 49 | 46 | 13 | 0 | 4 | 17 | 0 | 0
